# Data as given in PubChem BioAssay.
# Calls of active or inactive are those of the source.
# Experiments:
# [1] = test system: PRMT1 (protein arginine N-methyltransferase 1); assay: small molecules binding arginine methyltransferase PRMT1 – biochemical, small-molecule microarray, 635 nm fluorescence, primary screen (AID 1088); settings: higher = more signal;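 further: binding of Prmt1 protein to compounds spotted on small-molecule microarray slides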
# [2] = growth effects on S. cerevisiae YJM789 – YJM789 clinical isolate, OD600, 24 h, basal, primary screen (AID 1089); settings: higher = more signal, called active from +8 up or from −8 down;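 further: growth of clinical yeast isolate S. cerevisiae YJM 789 seeded 1000 cells per well; test concentration not given here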
# [3] = S. pombe growth modifiers, basal conditions – strain 972, OD600, 24 h, no modulator, primary screen (AID 1090);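 further: basal condition with compound alone and no growth modifier present; test concentration not given here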; settings: S. pombe 972 growth, higher = more signal, called active from +8 up or from −8 down
# [4] = budding yeast growth modifiers under rapamycin – strain BY4716, OD600, 96 h, primary screen (AID 1091); further: test concentration not given here; settings: S. cerevisiae BY4716 + rapamycin, higher = more signal, called active from +8 up or from −8 down
# [5] = biological target: Torsin-1A-interacting protein 2 (Homo sapiens) (UniProt Q8NFQ8); assay: small molecules binding lysate-expressed LULL1 – cell lysate, human LULL1 lysate, 635/667 nm fluorescence, primary screen (AID 1092); settings: small-molecule microarray, hLULL1 lysate binding, 635 nm fluorescence; higher = more signal;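 further: probe is lysate of COS7 cells overexpressing human LULL1; score merges per-feature 667 nm fluorescence with signal-to-noise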
# [6] = optical density change of DRC41 E. coli – strain DRC41, OD650, 24 h, E. coli filamentation project, primary screen (AID 1093);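 further: MC1000 strain lacking acrAB efflux and sulA so SOS filamentation is blocked; test concentration not given here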; settings: E. coli DRC41 growth, higher = more signal, called active from +8 up or from −8 down
# [7] = probe aLefty2 binding to arrayed compounds – biochemical, biotinylated probe, 635/667 nm fluorescence, primary screen (AID 1094); settings: small-molecule microarray, higher = more signal;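 further: score merges spot fluorescence near 667 nm with spot signal-to-noise ratio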
# [8] = test system: Noggin (protein binding on small-molecule microarray); assay: small molecules binding Noggin protein – biochemical, 635/667 nm fluorescence, primary screen (AID 1095); settings: 635 nm fluorescence, higher = more signal;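 further: score merges 667 nm feature fluorescence with signal to noise over triplicate slides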
# [9] = biological target: Neurogenic locus notch homolog protein 3 (Homo sapiens) (UniProt Q9UM47); assay: small molecules binding NOTCH3 protein – biochemical, 635/667 nm fluorescence, primary screen (AID 1096); settings: small-molecule microarray, 635 nm fluorescence, higher = more signal
# [10] = probe aEGFR binding to arrayed compounds – biochemical, biotinylated probe, 635/667 nm fluorescence, primary screen (AID 1097); settings: small-molecule microarray, higher = more signal;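 further: probe is a biotinylated anti-EGFR antibody binding compounds printed on slides; score combines fluorescence near 667 nm and signal to noise of each spot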
# [11] = test system: Plasmodium falciparum Sir2 (PF13_0152, Sir2A); assay: Plasmodium falciparum Sir2A binding compounds – biochemical, small-molecule microarray, 635 nm fluorescence, primary screen (AID 1098); settings: fluorescence 635 nm, higher = more signal;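 further: score merges spot fluorescence intensity with its signal-to-noise ratio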
# [12] = probe aDKK1 binding to arrayed compounds – biochemical, biotinylated probe, 635/667 nm fluorescence, primary screen (AID 1099); settings: small-molecule microarray, higher = more signal;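 further: score merges 667nm spot fluorescence with signal to noise across triplicate slides; reference of the scale not given here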
# [13] = probe aCHRDL2 binding to arrayed compounds – biochemical, biotinylated probe, 635/667 nm fluorescence, primary screen (AID 1100); settings: small-molecule microarray, higher = more signal
# [14] = change in splice reporter luminescence, either direction, cell-based, HEK293, spliceosome inhibition project, primary screen (AID 1101); settings: HEK293 splicing luciferase reporter, 24 h, higher = more signal, called active from +8 up or from −8 down;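 further: HEK293 cells carrying a splicing-competent luciferase reporter gene; test concentration not given here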
# [15] = biological target: Fibroblast growth factor 10 (Homo sapiens) (UniProt O15520); assay: compounds binding fibroblast growth factor 10 – biochemical, small-molecule microarray, 635 nm fluorescence, primary screen (AID 1102); settings: FGF10 binding, fluorescence 635 nm, higher = more signal
# [16] = test system: glycogen synthase kinase-3 (GSK3A per assay name; protocol says GSK3B); assay: compounds binding glycogen synthase kinase-3 – biochemical, small-molecule microarray, 635 nm fluorescence, GSK3A, primary screen (AID 1103); settings: fluorescence 635 nm, higher = more signal; further: the record names both GSK3A and GSK3B
# [17] = biological target: Epidermal growth factor receptor (Homo sapiens) (UniProt P00533); assay: compounds binding epidermal growth factor receptor – biochemical, small-molecule microarray, 635 nm fluorescence, primary screen (AID 1104); settings: EGFR binding, higher = more signal;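 further: score merges 667 nm emission intensity with spot signal to noise over triplicate slides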
# [18] = biological target: Follistatin-related protein 3 (Homo sapiens) (UniProt O95633); assay: compounds binding follistatin-related protein 3 – biochemical, small-molecule microarray, 635 nm fluorescence, primary screen (AID 1105); settings: FSTL3 binding, higher = more signal;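 further: score merges emission near 667 nm and signal to noise per printed spot across three slides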
# [19] = biological target: Dickkopf-related protein 1 (Homo sapiens) (UniProt O94907); assay: small molecules binding DKK1 protein – biochemical, small-molecule microarray, 635 nm fluorescence scan, primary screen (AID 1106); settings: higher = more signal;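 further: score merges emission near 667 nm with signal to noise over three replicate slides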
# [20] = test system: Inhibin beta A chain (activin A); assay: small molecules binding activin A – biochemical, small-molecule microarray, 635 nm fluorescence scan, primary screen (AID 1107); settings: INHBA, higher = more signal;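 further: mouse activin A protein probed at 4.33 µg/mL on printed slides; score merges bound-protein fluorescence near 667 nm with spot signal-to-noise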
# Sequence of Dickkopf-related protein 1 (Homo sapiens) (O94907 whole entry, looked up): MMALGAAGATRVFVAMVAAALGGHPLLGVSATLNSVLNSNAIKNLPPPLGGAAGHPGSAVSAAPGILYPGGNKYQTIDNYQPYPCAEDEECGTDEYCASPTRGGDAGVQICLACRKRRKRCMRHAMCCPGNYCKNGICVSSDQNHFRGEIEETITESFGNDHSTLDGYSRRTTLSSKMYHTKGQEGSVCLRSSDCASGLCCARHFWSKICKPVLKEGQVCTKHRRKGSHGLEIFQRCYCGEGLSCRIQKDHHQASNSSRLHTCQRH
# Sequence of Epidermal growth factor receptor (Homo sapiens) (P00533 whole entry, looked up): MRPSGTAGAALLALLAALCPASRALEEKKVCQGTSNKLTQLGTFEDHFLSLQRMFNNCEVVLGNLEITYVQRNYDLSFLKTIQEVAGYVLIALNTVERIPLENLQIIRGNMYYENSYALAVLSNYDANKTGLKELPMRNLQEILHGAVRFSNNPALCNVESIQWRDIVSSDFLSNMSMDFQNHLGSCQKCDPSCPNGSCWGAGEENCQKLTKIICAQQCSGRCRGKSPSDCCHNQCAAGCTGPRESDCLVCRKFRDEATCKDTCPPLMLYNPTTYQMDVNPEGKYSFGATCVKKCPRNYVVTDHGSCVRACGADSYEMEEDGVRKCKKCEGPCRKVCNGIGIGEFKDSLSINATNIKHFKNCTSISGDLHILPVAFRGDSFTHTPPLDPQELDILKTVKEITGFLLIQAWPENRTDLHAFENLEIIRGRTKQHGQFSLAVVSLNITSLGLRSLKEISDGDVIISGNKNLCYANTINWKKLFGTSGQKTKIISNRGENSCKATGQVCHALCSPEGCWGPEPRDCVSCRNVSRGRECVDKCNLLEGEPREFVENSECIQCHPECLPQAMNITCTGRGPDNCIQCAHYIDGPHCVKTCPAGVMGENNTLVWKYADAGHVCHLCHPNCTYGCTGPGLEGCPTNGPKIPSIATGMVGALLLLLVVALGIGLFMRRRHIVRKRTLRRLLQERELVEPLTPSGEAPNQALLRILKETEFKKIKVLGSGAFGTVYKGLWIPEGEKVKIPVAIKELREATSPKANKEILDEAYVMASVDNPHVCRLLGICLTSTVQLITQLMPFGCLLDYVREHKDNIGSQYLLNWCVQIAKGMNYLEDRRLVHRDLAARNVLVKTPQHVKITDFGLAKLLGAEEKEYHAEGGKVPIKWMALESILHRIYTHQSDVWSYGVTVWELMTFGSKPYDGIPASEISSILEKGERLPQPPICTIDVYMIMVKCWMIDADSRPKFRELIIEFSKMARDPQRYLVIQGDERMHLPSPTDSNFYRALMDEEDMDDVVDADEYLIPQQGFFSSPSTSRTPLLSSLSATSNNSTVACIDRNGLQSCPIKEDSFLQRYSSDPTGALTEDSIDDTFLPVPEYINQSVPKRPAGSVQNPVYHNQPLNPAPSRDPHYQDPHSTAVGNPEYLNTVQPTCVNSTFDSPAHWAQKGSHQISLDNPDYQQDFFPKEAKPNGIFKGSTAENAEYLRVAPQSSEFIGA
# Sequence of Neurogenic locus notch homolog protein 3 (Homo sapiens) (Q9UM47 whole entry, looked up): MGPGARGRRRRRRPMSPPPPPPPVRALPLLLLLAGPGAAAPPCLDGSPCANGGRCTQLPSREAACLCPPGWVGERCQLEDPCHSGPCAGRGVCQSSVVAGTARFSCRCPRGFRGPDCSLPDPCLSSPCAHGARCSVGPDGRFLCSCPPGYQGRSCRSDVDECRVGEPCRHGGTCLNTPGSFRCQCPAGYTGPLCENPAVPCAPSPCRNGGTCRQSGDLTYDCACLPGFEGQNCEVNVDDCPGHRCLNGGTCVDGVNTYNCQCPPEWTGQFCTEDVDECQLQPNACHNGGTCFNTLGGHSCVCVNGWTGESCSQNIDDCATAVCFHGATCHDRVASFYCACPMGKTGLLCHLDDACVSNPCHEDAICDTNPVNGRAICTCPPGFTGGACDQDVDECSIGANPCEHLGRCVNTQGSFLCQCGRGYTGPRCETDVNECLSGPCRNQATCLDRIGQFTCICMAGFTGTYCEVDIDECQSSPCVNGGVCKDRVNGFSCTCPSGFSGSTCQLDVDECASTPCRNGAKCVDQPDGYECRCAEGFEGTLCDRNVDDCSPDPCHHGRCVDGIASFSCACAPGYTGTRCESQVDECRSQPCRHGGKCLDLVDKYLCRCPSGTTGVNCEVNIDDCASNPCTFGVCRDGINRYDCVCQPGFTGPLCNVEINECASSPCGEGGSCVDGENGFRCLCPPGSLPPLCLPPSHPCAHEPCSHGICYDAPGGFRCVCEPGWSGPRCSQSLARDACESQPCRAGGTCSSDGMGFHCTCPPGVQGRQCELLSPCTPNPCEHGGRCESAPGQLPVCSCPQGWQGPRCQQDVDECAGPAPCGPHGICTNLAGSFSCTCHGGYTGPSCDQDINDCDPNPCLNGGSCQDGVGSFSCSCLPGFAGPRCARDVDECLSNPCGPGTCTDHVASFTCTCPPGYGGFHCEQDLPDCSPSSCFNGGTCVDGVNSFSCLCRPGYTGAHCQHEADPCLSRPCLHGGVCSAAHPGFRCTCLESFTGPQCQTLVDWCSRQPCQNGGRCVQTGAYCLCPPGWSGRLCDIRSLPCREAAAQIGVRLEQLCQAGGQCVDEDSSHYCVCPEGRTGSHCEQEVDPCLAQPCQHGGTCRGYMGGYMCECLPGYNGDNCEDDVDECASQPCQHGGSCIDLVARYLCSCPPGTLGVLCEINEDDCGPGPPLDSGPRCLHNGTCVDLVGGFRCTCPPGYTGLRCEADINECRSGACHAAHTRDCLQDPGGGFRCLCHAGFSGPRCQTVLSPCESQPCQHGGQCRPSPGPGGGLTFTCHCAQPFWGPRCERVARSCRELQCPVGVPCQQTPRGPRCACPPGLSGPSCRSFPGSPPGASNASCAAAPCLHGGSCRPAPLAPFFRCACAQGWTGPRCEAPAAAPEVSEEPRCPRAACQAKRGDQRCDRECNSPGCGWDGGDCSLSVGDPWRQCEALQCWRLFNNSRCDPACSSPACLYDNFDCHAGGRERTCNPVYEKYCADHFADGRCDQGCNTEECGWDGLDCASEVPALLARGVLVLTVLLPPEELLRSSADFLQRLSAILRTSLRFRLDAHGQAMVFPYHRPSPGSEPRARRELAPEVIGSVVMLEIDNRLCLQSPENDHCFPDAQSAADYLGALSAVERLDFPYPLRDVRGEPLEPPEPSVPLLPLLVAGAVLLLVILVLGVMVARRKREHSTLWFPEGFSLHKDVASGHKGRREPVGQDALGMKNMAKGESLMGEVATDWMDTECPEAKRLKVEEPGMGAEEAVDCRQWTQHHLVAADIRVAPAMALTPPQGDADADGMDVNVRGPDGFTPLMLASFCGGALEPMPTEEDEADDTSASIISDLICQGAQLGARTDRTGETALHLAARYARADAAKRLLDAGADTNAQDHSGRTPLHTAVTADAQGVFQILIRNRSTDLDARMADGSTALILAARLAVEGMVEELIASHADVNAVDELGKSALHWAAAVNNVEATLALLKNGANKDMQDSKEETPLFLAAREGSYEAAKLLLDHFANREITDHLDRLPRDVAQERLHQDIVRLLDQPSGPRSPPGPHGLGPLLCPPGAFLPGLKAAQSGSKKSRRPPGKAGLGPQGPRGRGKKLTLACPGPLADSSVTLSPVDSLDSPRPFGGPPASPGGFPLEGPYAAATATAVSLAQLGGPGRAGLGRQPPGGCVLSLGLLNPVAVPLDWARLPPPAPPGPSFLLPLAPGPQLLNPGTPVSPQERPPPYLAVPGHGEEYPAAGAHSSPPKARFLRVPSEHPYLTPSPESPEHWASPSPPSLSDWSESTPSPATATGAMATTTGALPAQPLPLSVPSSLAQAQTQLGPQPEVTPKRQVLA
# Sequence of Fibroblast growth factor 10 (Homo sapiens) (O15520 whole entry, looked up): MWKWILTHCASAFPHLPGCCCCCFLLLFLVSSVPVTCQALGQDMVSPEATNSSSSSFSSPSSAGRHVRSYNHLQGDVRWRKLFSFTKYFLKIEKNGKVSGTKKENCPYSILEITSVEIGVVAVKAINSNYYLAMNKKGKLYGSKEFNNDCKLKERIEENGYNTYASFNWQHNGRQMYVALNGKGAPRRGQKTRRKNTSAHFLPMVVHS
# Sequence of Torsin-1A-interacting protein 2 (Homo sapiens) (Q8NFQ8 whole entry, looked up): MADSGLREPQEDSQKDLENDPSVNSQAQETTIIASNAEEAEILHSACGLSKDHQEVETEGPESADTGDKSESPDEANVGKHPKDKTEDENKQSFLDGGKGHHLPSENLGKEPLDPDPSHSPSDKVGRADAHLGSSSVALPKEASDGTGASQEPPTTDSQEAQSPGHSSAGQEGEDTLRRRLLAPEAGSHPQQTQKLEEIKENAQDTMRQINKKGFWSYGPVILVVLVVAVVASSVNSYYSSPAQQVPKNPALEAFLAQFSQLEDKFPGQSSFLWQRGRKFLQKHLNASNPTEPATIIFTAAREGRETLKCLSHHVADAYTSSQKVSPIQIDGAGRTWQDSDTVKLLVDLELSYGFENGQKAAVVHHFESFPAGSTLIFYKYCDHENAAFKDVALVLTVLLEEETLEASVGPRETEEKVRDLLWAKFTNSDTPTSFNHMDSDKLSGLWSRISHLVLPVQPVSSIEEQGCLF
# Sequence of Follistatin-related protein 3 (Homo sapiens) (O95633 whole entry, looked up): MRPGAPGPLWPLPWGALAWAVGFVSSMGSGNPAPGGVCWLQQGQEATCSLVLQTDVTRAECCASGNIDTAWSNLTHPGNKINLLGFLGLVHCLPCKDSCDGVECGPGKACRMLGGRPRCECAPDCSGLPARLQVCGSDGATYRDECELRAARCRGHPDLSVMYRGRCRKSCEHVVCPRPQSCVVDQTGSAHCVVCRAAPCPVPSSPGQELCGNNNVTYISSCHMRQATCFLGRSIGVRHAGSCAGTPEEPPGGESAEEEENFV
Structure (SMILES),composite z-score [1],z-score [2],z-score [3],z-score [4],composite z-score [5],z-score [6],composite z-score [7],composite z-score [8],composite z-score [9],composite z-score [10],composite z-score [11],composite z-score [12],composite z-score [13],z-score [14],composite z-score [15],composite z-score [16],composite z-score [17],composite z-score [18],composite z-score [19],composite z-score [20]
CC(C)CON=C1C[C@@H](O)[C@@H](O)[C@@H]2[C@@H]3C(=O)N(C4CCCCC4)C(=O)[C@@H]3CC[C@H]12,1.42,0.0058 (inactive),0.303 (inactive),-0.393 (inactive),1.1,0.411 (inactive),-0.0396,0.683,1.13,-0.0817,0.209,0.0948,-0.106,0.00397 (inactive),0.74,0.842,0.362,0.611,0.544,-0.312
CO[C@H]1COC(=O)[C@@H]2CCCN2C(=O)CC=C[C@@H](C)[C@H](OC)COC(=O)[C@@H](OCc2ccccc2)C=C[C@@H]1C,1.3,0.14 (inactive),-0.826 (inactive),0.087 (inactive),-1.13,0.279 (inactive),-0.155,1.08,-0.203,0.0564,0.695,-0.665,-1.24,-1.63 (inactive),0.163,0.484,0.547,0.907,1.75,1.58
COc1cccc([C@@H]2Oc3ccc(OC)cc3C(=O)[C@H]2O)c1,0.597,-2.23 (inactive),-4.98 (inactive),-2.1 (inactive),0.704,0.349 (inactive),-0.173,0.052,0.415,-0.0697,-0.117,-0.172,-0.705,-2.47 (inactive),0.606,0.184,0.469,0.525,0.527,0.0204
CC(=O)OC[C@H]1O[C@H](C#Cc2ccccc2)C=C[C@@H]1OC(C)=O,0.48,0.444 (inactive),-2.17 (inactive),-0.747 (inactive),0.496,0.875 (inactive),-0.0836,0.653,0.812,-0.0953,1.27,-0.0406,-0.219,-1.92 (inactive),0.338,0.163,0.0278,0.59,0.57,0.58
CO[C@@H]1COC(=O)[C@@H](C)NC(=O)CC=C[C@@H](C)[C@H](NS(=O)(=O)c2ccc(C)cc2)COC(=O)[C@H](C)NC(=O)CC=C[C@H]1C,1.36,-0.263 (inactive),-0.988 (inactive),-0.331 (inactive),0.537,1.72 (inactive),-0.319,0.879,0.225,-0.0793,1.49,-0.629,-1.22,0.347 (inactive),0.611,0.625,0.57,0.661,0.822,1.4
C[C@H]1CC[C@H]2C(=O)O[C@H](COc3ccc(C(C)(C)C)cc3)CN2[C@@H]1c1ccc(Br)cc1,0.27,-0.364 (inactive),-0.725 (inactive),0.474 (inactive),0.55,-0.535 (inactive),0.0056,-0.0084,-0.164,-0.143,0.926,-0.143,-0.0663,0.134 (inactive),0.0311,0.102,-0.0022,-0.156,-0.189,0.0563
CCC(=O)[C@@]1(O)C(=O)N2C(=C3C(=O)OCC[C@@H]31)N(Cc1ccccc1)C(C)=C(C(=O)OC)[C@H]2c1ccccc1,0.374,0.725 (inactive),-0.612 (inactive),0.0739 (inactive),0.399,0.568 (inactive),-0.232,0.644,0.367,-0.0059,0.413,-0.302,-0.624,0.501 (inactive),0.241,0.554,0.43,0.429,0.873,-0.0748
COC(=O)CC=C[C@@H](C)[C@@H](C=NOC[C@@H](O)[C@H]1O[C@@H]2OC(C)(C)O[C@@H]2[C@H]1O)NS(=O)(=O)c1ccc(C)cc1,0.601,-0.684 (inactive),-0.137 (inactive),-0.408 (inactive),0.308,0.445 (inactive),0.0528,0.974,0.638,-0.0553,0.698,-0.251,-0.614,0.318 (inactive),0.504,0.471,0.419,0.427,0.653,-0.0684
Cc1cc2c(c(=O)o1)[C@@H](O)[C@H]1O[C@H]1C2=O,0.798,0.112 (inactive),-0.0772 (inactive),0.233 (inactive),0.0376,-1 (inactive),-0.358,0.887,0.482,-0.12,0.338,-0.145,-0.699,-0.533 (inactive),0.436,0.231,0.287,0.522,0.585,0.0545
